Bioassay records from PubChem.
Rows were chosen to be rich in hits. Some 1.7% of all compounds tested hit in one or more screens of this group.
PTK2B oligo ant: antagonists of Pyk2 self-association, primary screen, Q293 cells, FERM NanoBiT luminescence, HTS; z-score (the deposit names both 25 µM and 10 µM); hits give low values; Protein-tyrosine kinase 2-beta (Homo sapiens), Q14289; 99,000 tested, 0.83% active;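 active = Z-score of -3 or lower, scaled per plate to the spread of control and sample wells; inactive = z-score above -3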;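 also: negative z-score means lost luminescence so less FERM oligomerization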
Target sequence (Q14289 whole entry, looked up): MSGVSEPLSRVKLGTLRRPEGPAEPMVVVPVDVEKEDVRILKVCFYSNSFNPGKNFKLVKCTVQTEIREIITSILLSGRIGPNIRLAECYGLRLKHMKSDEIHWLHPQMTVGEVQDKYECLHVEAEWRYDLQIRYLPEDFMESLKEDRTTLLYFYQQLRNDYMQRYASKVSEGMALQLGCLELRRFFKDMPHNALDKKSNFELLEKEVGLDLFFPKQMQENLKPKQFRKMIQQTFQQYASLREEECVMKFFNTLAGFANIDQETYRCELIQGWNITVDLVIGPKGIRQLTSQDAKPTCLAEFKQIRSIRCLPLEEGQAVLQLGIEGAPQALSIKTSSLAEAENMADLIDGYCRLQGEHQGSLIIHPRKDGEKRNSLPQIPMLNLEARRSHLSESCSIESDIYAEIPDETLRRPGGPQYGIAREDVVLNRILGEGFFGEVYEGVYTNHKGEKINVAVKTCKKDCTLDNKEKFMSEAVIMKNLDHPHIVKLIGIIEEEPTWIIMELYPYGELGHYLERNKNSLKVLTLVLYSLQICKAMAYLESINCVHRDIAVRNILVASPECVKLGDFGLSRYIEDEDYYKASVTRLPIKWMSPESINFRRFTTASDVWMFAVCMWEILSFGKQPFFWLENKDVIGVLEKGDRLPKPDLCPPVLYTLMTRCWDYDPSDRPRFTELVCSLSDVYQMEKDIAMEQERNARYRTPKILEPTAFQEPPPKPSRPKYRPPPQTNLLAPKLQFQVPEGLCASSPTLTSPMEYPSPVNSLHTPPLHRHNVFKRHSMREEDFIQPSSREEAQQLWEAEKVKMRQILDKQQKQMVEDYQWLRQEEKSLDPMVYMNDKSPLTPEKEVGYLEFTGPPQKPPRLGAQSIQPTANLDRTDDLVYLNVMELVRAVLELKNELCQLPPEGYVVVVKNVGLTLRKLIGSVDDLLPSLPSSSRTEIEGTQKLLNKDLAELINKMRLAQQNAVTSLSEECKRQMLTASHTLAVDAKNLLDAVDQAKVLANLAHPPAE
PLK1 inh: human PLK1 kinase inhibitors, primary screen, biochemical, TR-FRET. recombinant PLK1 kinase, TR-FRET peptide phosphorylation. inhibition, % at 10 µM. 97,000 tested, 0.53% active. Serine/threonine-protein kinase PLK1 (Homo sapiens), P53350;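 active = inhibition of 50% or more in the single-concentration screen; inactive = inhibition below 50%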;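 also: 0% = DMSO max control and 100% = H-89 dihydrochloride min control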
PTPN22 inh 2: PTPN22 phosphatase inhibitors, primary screen, biochemical, DiFMUP fluorescence, 2 µM | Tyrosine-protein phosphatase non-receptor type 22 (Homo sapiens), Q9Y2R2 | recombinant LYP catalytic domain | inhibition, % at 2 µM | 96,000 tested, 0.21% active | AID 640, 2007;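 active = inhibition at 2 µM at or above a set limit, the screen mean plus 3 SD, cut at about 24% in these data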;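 also: 0% = DMSO with enzyme and 100% = enzyme fully blocked by orthovanadate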
PTPN22 act: LYP phosphatase activators, primary screen, biochemical, DiFMUP fluorescence, 2 µM; recombinant LYP; 0 = plate median, 100 = signal doubled; activation, % at 2 µM; 96,000 tested, 0.11% active;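 active = activation at 2 µM above a set limit, the mean plus 5 SD, cut at about 37% in these data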
PLK1 PBD inh: Plk1 polo box domain binding inhibitors, primary screen, biochemical, fluorescence polarization; Serine/threonine-protein kinase PLK1 (Homo sapiens), P53350; Plk1 PBD phosphopeptide binding; inhibition, %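 (tested at about 20 µM)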; 97,000 tested, 0.13% active; AID 693, 2007; in the data active = inhibition above about 34%, passing the limit was not always enough
PBD redox DR: redox cycling hydrogen peroxide generation, dose response, artefact control for Plk1 PBD inhibitor project, biochemical; shares compounds with PLK1 PBD inh; redox cycling H2O2 generation, DTT, counter-screen; EC50, µM; 120 tested, under 10 active; AID 876, 2007
LYP act confirm: retest of PTPN22 activators, confirmation, biochemical, DiFMUP fluorescence, single concentration; shares compounds with PTPN22 act; Recombinant LYP, activation; zero set by plate's median compound well; activation, % at 2 µM; 100 tested, under 10 active
An asterisk follows results filed as active; x = no result given. Unless noted, no rule for the calls is given here.

SMILES | PTK2B oligo ant | PLK1 inh | PTPN22 inh 2 | PTPN22 act | PLK1 PBD inh | PBD redox DR | others
C=CCSc1nccc(-c2cc(Cl)sc2Cl)n1 | -0.37 | -2 | 8 | -8 | 46* | >50
COc1ccc(Nc2nnc(SCc3cc(=O)n4ccsc4n3)s2)cc1 | -0.34 | -6 | -10 | 6 | 5 | x
CCCn1c(-c2ccc(OC)cc2)nc2ccccc21 | -0.16 | -4 | -11 | 10 | 18 | x
O=C(CNS(=O)(=O)c1ccc(Br)s1)N1CCCC1 | -0.66 | -3 | -1 | -2 | 44* | >50
Cc1ccc(C(=O)c2c[nH]c(C(=O)NCCCN3CCOCC3)c2)cc1 | 1.5 | -3 | 8 | -5 | 58* | >50
Cc1ccccc1NC(=O)CN1C(=O)S/C(=C\c2cccn2-c2cccc(C(=O)O)c2)C1=O | -1 | -8 | -3 | 8 | 15 | x
O=C(O)CCn1[nH]c(=O)c2ccccc2c1=O | 1.7 | -10 | -36 | 37* | 2 | x | LYP act confirm=8
CCCCC(=O)NCCNC(=O)c1cc(OCC(F)(F)F)ccc1OCC(F)(F)F | 0.3 | 1 | -41 | 38* | 4 | x | LYP act confirm=-1
COc1ccc(Cn2c(=O)sc3ccccc32)cc1 | -1.9 | -6 | 6 | -8 | 54* | >50
COCCCNC(=O)c1ccc(CS(=O)(=O)Cc2cccc(C)c2)o1 | x | 1 | -41 | 37* | 4 | x | LYP act confirm=8
Cc1nc(Nc2ccc3c(c2)OCCO3)c2oc3ccccc3c2n1 | 0.24 | -15 | 6 | -4 | -11 | x
CC(C)c1ccc(C(C(=O)NC(C)(C)C)N(C(=O)CNC(=O)c2ccco2)c2cccnc2)cc1 (stereo not given) | 0.28 | -13 | 4 | -2 | 1 | x
Cc1cc(C=O)c(C)n1-c1ccc(NC2CCCC2)c([N+](=O)[O-])c1 | x | -10 | x | x | x | x
O=C(NCCN1CCN(c2ccccc2)CC1)c1ccc(NC(=O)C2CCCO2)cc1 (stereo not given) | 0.36 | 1 | 8 | -9 | 19 | x
CN(C)c1ccc(C(=O)Nc2nc3c(s2)CCCC3)cc1 | x | -3 | 15 | -17 | 46* | >50
Cn1c(Cc2ccc3c(c2)OCO3)nnc1SCC(=O)N1CCc2ccccc2C1 | 0 | -7 | -4 | 2 | -22 | x
CC(C)C1Cc2[nH]c(=O)c(C(=O)O)cc2CO1 (stereo not given) | 0.22 | -10 | 0 | -2 | -2 | x
COc1ccc(-c2nnc(SC(C)C(=O)NCc3ccc4c(c3)OCO4)n2Cc2ccco2)cc1 (stereo not given) | 0.38 | 5 | 1 | -4 | 9 | x
COc1ccc(C(C)C)cc1S(=O)(=O)Nc1ccc(Cl)cn1 | 0.01 | -14 | -39 | 35 | 47* | >50
Cn1c(=O)c(NCCO)c2c3c(cccc31)C(=O)c1ccccc1-2 | 0.31 | -194 | -9 | 4 | 96* | >50
Cn1c(-c2cc3ccc(OC(=O)C(C)(C)C)cc3oc2=O)nc2ccccc21 | -0.51 | -14 | 2 | 1 | 37* | >50
CC1=[N+]([O-])C(C)(C)C(C)N(O)C1=O (stereo not given) | 0.12 | -7 | 0 | 2 | -9 | x
COc1cccc(OC)c1C(=O)N1CCN(c2ccccn2)CC1 | -1.1 | -12 | 4 | -2 | 38* | >50
CC(C)NC(=O)c1onc(CSc2cccc3ccccc23)c1C(=O)O | x | -16 | -6 | 10 | -4 | x
FC(F)(F)c1cccc(-n2cccc2/C=N/n2cnnc2)c1 | 0.62 | -9 | 0 | -3 | 0 | x
SMILES | PTK2B oligo ant | PLK1 inh | PTPN22 inh 2 | PTPN22 act | PLK1 PBD inh | PBD redox DR | others
Cn1nc(-c2ccc(Cl)cc2)nc2c(=O)n(C)c(=O)nc1-2 | x | 2 | 45* | -44 | 65* | >50
CS(=O)(=O)c1cnc(-c2ccccc2)nc1Oc1ccc(F)cc1 | 0.46 | -15 | -36 | 42* | -19 | x | LYP act confirm=-9
COc1ccc(CC2NCCC3(O)CCCCC23)cc1 (stereo not given) | 0.79 | -16 | 0 | -1 | 39* | >50
C=CCn1c(SCC(=O)Nc2nc(C)cs2)nnc1C(CO)NC(=O)c1ccccc1 (stereo not given) | 0.69 | -11 | 3 | -4 | 10 | x
COCCNC(=O)C(c1cccs1)N(Cc1cccs1)C(=O)Cn1nnc2ccccc21 (stereo not given) | -0.22 | 5 | 4 | -7 | -3 | x
N#CC1=C2SCN(c3ccccc3)CN2C(=O)CC1c1c(Cl)cccc1Cl (stereo not given) | x | 3 | 7 | -8 | 12 | x
O=C(NC1(O)C(=O)c2ccccc2C1=O)c1ccccc1 | 0.11 | 5 | 11 | -13 | 82* | >50
COC(=O)C1=C(CSc2nncn2C)NC(=O)NC1c1ccc(F)cc1 (stereo not given) | 1 | -6 | -46 | 50* | 8 | x | LYP act confirm=6
CCN(CC)c1ccc(N2C(=O)/C(=C/c3cccs3)SC2=S)cc1 | 0.69 | -7 | -4 | 1 | -22 | x
COc1ccccc1NC(=O)CC1C(=O)NCCN1C(=O)Nc1ccccc1 (stereo not given) | -0.19 | -8 | -6 | 6 | -3 | x
CCCc1cc2c(=O)c(-c3ccc4c(c3)OCCO4)c(C)oc2cc1OS(C)(=O)=O | -2.4 | -1 | 14 | -9 | -9 | x
CC1=C(C(=O)OC(C)C)C(c2ccncc2)n2ncnc2N1 (stereo not given) | 0.54 | -10 | -5 | 4 | 21 | x
Fc1ccc(Cn2nnnc2CN2CCN(C3CCCC3)CC2)cc1 | -0.11 | -5 | -10 | 7 | 45* | >50
CCOC(=O)C1=C(CSc2nc(-c3ccccc3)ccc2C#N)OC(N)=C(C#N)C1c1ccccc1 (stereo not given) | -0.46 | -7 | -41 | 39* | -9 | x | LYP act confirm=-3
COc1cc(S(=O)(=O)N2CCCCCC2)ccc1-n1cnnn1 | -0.3 | -2 | -2 | 5 | 38* | >50
Cc1ccc(Nc2cc(=O)oc3ccccc23)c(C)c1 | -2.7 | -7 | 3 | -4 | 5 | x
CC(C)(C)NC(=O)CC(CC(=O)O)c1ccccc1 (stereo not given) | x | -4 | 2 | -4 | 45* | >50
CCN(CC)c1ccc(NC(=O)C2CCCN(S(=O)(=O)c3cnc[nH]3)C2)c(C)c1 (stereo not given) | x | -4 | -3 | 0 | 1 | x
O=C(NC1(C(F)(F)F)NC(=O)N(CC2CCCCC2)C1=O)c1ccco1 (stereo not given) | -1.1 | -3 | 5 | -8 | 63* | >50
Cc1cccc(NC(=O)CCN2C(=O)C3C4C=CC(C4)C3C2=O)c1 (stereo not given) | -0.3 | -5 | 1 | 1 | -3 | x
COc1ccc2c3c(cccc13)NN=C2C | x | 33 | 0 | -4 | 38* | >50
Cc1nc2ccccc2c(=O)n1NCc1cc(Br)cs1 | -1 | -17 | 0 | -2 | 29 | x
Cc1nc(C)c(C(=O)OCC(=O)N2CCN(c3ccccc3)CC2)s1 | 0.53 | -11 | -37 | 40* | 8 | x | LYP act confirm=4
Cc1ccc(CN(CC(=O)N/N=C/c2ccco2)S(=O)(=O)c2ccc(C)cc2)cc1 | 1.6 | -16 | -5 | 5 | 24 | x
